Potency data for 16 compounds are collected here from PubChem BioAssay (Tox21).

Records with an inconclusive call do not appear. The source made the active and inactive calls. Unless noted, calls come from the whole dose curve; as a rule, active = well fitted curve in the direction sought with a large enough effect in the repeat runs; inconclusive = weak or mixed curves; inactive = no such curve, though single readings can be large; an effect the other way counts as inactive or inconclusive. Positions of bridges follow the written chain, without caps; N, C: chain ends. Non-standard residues stand in square brackets, D forms with d. Residues, ends and D or L forms follow the SMILES beside them. *: point of attachment. Dab(CH2SO3H) = N[C@@H](CCNCS(=O)(=O)O)C(=O)O; X3 = CC[C@@H](C)CCCCC(=O)*; Dab = NCC[C@H](N)C(=O)O

Experiment [1] can be described thus: qHTS assay to identify small molecule antagonists of the thyroid receptor (TR) signaling pathway - cell viability counter screen (AID 743064). Note: nearly all actives have a fitted effect of over 50% in size. A digest of the protocol: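 GH3.TRE-Luc rat pituitary cells carrying a TRE-luciferase reporter were treated with compound plus 1 nM T3 (final) for 23.5 h at 37 °C. Viability was then read in the same wells by CellTiter-Fluor fluorescence after a further 30 min.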
(In qHTS, concentration-response curves come from the screen itself.)

The nature of experiment [2]: qHTS assay to identify small molecule antagonists of the thyroid receptor (TR) signaling pathway (AID 743065). Note: nearly all actives have a fitted effect of over 55% in size. Note: potency is the fitted concentration of half-maximal effect. A digest of the protocol: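 GH3.TRE-Luc rat pituitary cells (two TREs driving luciferase) were dosed with compound, then stimulated with 1 nM T3 (final) for 23.5 h at 37 C. ONE-Glo luminescence was the read-out, with CellTiter-Fluor fluorescence as the cytotoxicity counter-screen.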

The subject of experiment [3] is thyroid hormone receptor (rat, GH3 cells). The experiment in a line: qHTS assay to identify small molecule agonists of the thyroid receptor (TR) signaling pathway (AID 743066; calls by dose curve).
For experiment [4], the target named is Estrogen receptor (Homo sapiens) (UniProt P03372). In words: qHTS assay to identify small molecule antagonists of the estrogen receptor alpha (ER-alpha) signaling pathway (AID 743069; active = well fitted curve in the direction sought with a large enough effect in the signal ratio in the repeat runs, not every such curve was filed as active; the % refers to the signal ratio). In short, it runs like this: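 Reporter cells (ER-alpha-bla, HEK293 background) are conditioned overnight in stripped-serum medium (2% charcoal-stripped FBS). Compound and 17beta-estradiol exposure runs 18 hr at 37C, 5% CO2.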
Sequence of Estrogen receptor (Homo sapiens) (P03372 whole entry, looked up): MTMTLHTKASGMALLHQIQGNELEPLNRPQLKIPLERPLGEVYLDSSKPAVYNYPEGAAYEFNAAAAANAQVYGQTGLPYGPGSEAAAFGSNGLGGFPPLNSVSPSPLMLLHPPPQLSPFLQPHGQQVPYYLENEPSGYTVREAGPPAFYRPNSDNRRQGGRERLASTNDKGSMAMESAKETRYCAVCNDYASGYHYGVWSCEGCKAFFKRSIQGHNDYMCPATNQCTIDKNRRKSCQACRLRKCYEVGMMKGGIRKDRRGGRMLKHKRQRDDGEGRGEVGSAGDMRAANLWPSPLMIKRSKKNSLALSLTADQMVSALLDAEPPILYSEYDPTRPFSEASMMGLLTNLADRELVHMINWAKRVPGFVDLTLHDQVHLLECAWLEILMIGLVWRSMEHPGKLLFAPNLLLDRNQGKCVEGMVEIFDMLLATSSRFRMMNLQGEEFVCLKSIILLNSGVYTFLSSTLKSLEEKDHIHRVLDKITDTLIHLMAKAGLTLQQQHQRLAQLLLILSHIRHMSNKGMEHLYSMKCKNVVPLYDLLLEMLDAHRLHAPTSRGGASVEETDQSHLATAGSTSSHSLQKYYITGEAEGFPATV

The nature of experiment [5]: qHTS assay to identify small molecule antagonists of the estrogen receptor alpha (ER-alpha) signaling pathway - cell viability counter screen (AID 743074; calls by dose curve;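 note: HEK293 cells carrying ER-alpha-UAS-bla reporter stimulated with 17beta-estradiol; nearly all actives have a fitted effect of over 45% in size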).
Experiment [6] addresses Estrogen receptor (Homo sapiens) (UniProt P03372). The experiment in a line: qHTS assay to identify small molecule agonists of the estrogen receptor alpha (ER-alpha) signaling pathway (AID 743075; calls by dose curve;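 note: HEK293 GripTite cells with ER-alpha and UAS-driven beta-lactamase reporter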).
For experiment [7] the target is unchanged. In words: qHTS assay to identify small molecule agonists of the estrogen receptor alpha (ER-alpha) signaling pathway using the BG1 cell line (AID 743079). Note: nearly all actives have a fitted effect of over 20% in size. Note: potency is the fitted concentration of half-maximal effect.
Experiment [8] can be described thus: qHTS assay to identify small molecule antagonists of the estrogen receptor alpha (ER-alpha) signaling pathway using the BG1 cell line (AID 743080; calls by dose curve;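 note: BG1 cells stimulated with 17beta-estradiol alongside compound; nearly all actives have a fitted effect of over 25% in size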; note: potency is the fitted concentration of half-maximal effect). A digest of the protocol: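 Quantitative HTS on the Tox21 10K library: BG1 cells with endogenous ER-alpha and ERE-luciferase reporter, 17beta-estradiol stimulation, 21.5 h compound exposure, luminescence endpoint with parallel fluorescence cytotoxicity counter-read.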

Experiment [9] in a line: qHTS assay to identify small molecule antagonists of the estrogen receptor alpha (ER-alpha) signaling pathway using the BG1 cell line - cell viability counter screen (AID 743081).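 Note: compound given together with 17beta-estradiol as the ER stimulus; series mostly up to about 70 µM; nearly all actives have a fitted effect of over 45% in size.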
The target of the next experiment is Aromatase (Homo sapiens) (UniProt P11511). In words: qHTS assay to identify aromatase inhibitors (AID 743083). Note: series mostly up to about 70 µM; nearly all actives have a fitted effect of over 55% in size.
Sequence of Aromatase (Homo sapiens) (P11511 whole entry, looked up): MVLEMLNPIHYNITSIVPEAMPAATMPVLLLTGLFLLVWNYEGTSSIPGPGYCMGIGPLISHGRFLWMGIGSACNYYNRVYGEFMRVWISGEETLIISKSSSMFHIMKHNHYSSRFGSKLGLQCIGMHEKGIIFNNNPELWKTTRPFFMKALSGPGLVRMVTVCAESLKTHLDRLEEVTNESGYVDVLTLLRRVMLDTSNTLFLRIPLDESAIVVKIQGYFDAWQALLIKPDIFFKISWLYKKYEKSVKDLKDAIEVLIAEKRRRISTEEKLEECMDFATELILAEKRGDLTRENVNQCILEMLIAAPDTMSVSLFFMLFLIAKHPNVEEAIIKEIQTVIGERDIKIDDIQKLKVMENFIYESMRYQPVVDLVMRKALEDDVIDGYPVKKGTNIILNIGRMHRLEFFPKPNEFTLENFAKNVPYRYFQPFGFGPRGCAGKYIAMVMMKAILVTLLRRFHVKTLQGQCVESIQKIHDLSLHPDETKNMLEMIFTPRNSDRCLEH
A short description of experiment [10]: qHTS assay to identify aromatase inhibitors - cell viability counter screen (AID 743084).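 Note: cells stimulated with testosterone during compound exposure; nearly all actives have a fitted effect of over 55% in size.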
Experiment [11] concerns the target Aryl hydrocarbon receptor (Homo sapiens) (UniProt P35869). In words: qHTS assay to identify small molecule that activate the aryl hydrocarbon receptor (AhR) signaling pathway (AID 743085).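 For activation: HG2L7.5c1 human HepG2 liver cells with stably integrated DRE-driven firefly reporter; series mostly up to about 70 µM.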 Note: nearly all actives have a fitted effect of over 15% in size. Note: potency is the fitted concentration of half-maximal effect. A digest of the protocol:
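HepG2 cells (HG2L7.5c1) stably carrying a firefly luciferase reporter driven by 20 dioxin responsive elements were exposed to compound for 24 h at 37C after a 5 h settling period; luminescence rise (ONE-Glo) indicated activation.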

Experiment [12] can be described thus: qHTS assay to identify small molecule that activate the aryl hydrocarbon receptor (AhR) signaling pathway - cell viability counter screen (AID 743086).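 Note: HepG2 liver cells carrying the AhR DRE luciferase reporter; series mostly up to about 70 µM; nearly all actives have a fitted effect of over 45% in size.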 In short, it runs like this: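 HepG2-AhR-luc (HG2L7.5c1) cells, 4000/well, treated 24 h at 37 C with compound; viability measured as CellTiter-Fluor fluorescence after 30 min in the same wells as the luciferase read.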

The target in experiment [13] is Peroxisome proliferator-activated receptor gamma (Homo sapiens) (UniProt P37231). The experiment in a line: qHTS assay to identify small molecule agonists of the peroxisome proliferator-activated receptor gamma (PPARg) signaling pathway (AID 743094; active = well fitted activation curve with a large enough effect in the signal ratio in the repeat runs, not every such curve was filed as active; the % refers to the signal ratio). A digest of the protocol:
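Following 5 h plating at 37C, PPARg-bla HEK293H cells receive compound or DMSO for 17 h; fluorescence intensity is recorded after LiveBLAzer B/G loading for 1 h at room temperature.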

Sequence of Aryl hydrocarbon receptor (Homo sapiens) (P35869 whole entry, looked up): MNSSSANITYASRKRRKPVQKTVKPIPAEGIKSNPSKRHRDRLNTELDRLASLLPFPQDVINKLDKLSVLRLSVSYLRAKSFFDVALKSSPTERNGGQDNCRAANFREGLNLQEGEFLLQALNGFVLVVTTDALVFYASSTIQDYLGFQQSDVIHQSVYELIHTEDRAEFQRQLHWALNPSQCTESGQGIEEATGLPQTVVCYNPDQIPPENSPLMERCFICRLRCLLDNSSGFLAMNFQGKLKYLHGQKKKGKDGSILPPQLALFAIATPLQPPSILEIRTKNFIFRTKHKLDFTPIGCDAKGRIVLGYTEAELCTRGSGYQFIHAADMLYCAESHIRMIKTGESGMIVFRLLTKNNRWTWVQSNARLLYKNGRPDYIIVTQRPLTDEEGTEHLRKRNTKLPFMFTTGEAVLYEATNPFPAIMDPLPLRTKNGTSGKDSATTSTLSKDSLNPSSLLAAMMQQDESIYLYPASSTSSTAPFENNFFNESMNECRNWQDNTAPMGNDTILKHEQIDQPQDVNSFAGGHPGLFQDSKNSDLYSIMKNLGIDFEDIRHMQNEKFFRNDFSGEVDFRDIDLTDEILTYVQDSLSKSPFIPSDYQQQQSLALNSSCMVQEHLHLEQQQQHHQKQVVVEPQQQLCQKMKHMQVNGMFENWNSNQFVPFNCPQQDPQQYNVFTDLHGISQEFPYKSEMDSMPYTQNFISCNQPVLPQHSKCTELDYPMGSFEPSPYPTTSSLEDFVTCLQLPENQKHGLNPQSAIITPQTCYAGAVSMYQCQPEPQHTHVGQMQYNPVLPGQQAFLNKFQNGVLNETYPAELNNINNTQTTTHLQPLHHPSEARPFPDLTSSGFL
Sequence of Peroxisome proliferator-activated receptor gamma (Homo sapiens) (P37231 whole entry, looked up): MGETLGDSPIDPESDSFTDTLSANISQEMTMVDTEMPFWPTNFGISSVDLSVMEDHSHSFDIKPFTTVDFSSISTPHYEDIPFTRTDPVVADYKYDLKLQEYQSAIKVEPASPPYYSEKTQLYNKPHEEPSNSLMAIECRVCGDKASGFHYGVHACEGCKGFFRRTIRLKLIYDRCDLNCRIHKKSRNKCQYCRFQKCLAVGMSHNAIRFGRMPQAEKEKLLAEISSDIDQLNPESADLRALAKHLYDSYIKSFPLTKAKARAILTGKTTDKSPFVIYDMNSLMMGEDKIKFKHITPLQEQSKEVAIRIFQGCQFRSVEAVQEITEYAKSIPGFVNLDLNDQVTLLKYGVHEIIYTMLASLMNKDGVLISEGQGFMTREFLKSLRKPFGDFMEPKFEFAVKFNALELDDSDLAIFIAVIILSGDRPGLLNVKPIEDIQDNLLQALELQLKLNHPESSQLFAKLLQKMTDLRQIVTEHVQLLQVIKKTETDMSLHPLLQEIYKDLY

With `NCC(O)CC(=O)O` (stereo unspecified), the Potency result in [1], in experiment [2], in experiment [3], in experiment [4], in experiment [5] and in experiment [6] was “inactive” each time. Besides, the Potency entry (in [8]; in [9]; with Aromatase (Homo sapiens); in experiment [10]; in [11]; in experiment [12]) was “inactive” each time. Further, the Potency result in experiment [13] is “inactive”. For the same compound, the Potency in experiment [7] is 16.8 µM (active).
In the case of `Cc1cnc(C(=O)O)c[n+]1[O-]`, the Potency entry in experiment [1], in [2], in [3], in [4], in [5] and in experiment [6] was “inactive” in each case. Moreover, the Potency entry (in [7]; in [8]; in experiment [9]; in the experiment with Aromatase (Homo sapiens); in [10]; in experiment [11]) was “inactive” in each case. The Potency entry in experiment [12] and in [13] was “inactive” each time.
On to `C[S+](C)CCC(N)C(=O)O` (stereo unspecified), for which the Potency result in [1], in [2], in experiment [3], in [4], in [5] and in experiment [6] was “inactive” throughout. Also, the Potency result (in [7]; in [8]; in [9]; in the experiment with Aromatase (Homo sapiens); in experiment [10]; in experiment [11]) was “inactive” each time. For the same compound, the Potency entry in [12] and in experiment [13] was “inactive” throughout.
As for `CCOC(=O)Cc1ccc(-c2ccccc2)cc1`, the Potency result in experiment [1], in experiment [2], in [3], in [4], in experiment [5] and in [6] was “inactive” in each case. For the same compound, the Potency entry (in [7]; in [8]; in [9]; with Aromatase (Homo sapiens); in [10]; in experiment [11]) was “inactive” each time. Also, in experiment [12], the Potency result is “inactive”.
Regarding `CO/N=C(\C(=O)N[C@@H]1C(=O)N2C(C(=O)[O-])=C(C[n+]3cccc4c3CCC4)CS[C@H]12)c1csc(N)n1`, the Potency entry in [1], in experiment [2], in [3], in experiment [4], in [5] and in [6] was “inactive” throughout. For the same compound, the Potency entry (in experiment [7]; in [8]; in [9]; with Aromatase (Homo sapiens); in experiment [10]; in experiment [11]) was “inactive” each time. The Potency entry in [12] was “inactive”.
Take `COc1ccc(/C=C/C(=O)Nc2ccccc2C(=O)O)cc1OC`: the Potency result in experiment [1], in [3], in experiment [4], in [5], in experiment [6] and in experiment [7] was “inactive” throughout. Further, the Potency entry (in experiment [9]; with Aromatase (Homo sapiens); in experiment [10]; in experiment [12]; in experiment [13]) was “inactive” throughout. Besides, the Potency in [2] is 4.73 µM (active); in experiment [8], 8.41 µM (active); in experiment [11], 3.35 µM (active).
For the compound `CC[C@@H](C)CCCCC(=O)N[C@@H](CCNCS(=O)(=O)O)C(=O)N[C@H](C(=O)N[C@@H](CCNCS(=O)(=O)O)C(=O)N[C@H]1CCNC(=O)[C@H]([C@@H](C)O)NC(=O)[C@H](CCNCS(=O)(=O)O)NC(=O)[C@H](CCNCS(=O)(=O)O)NC(=O)[C@H](CC(C)C)NC(=O)[C@@H](CC(C)C)NC(=O)[C@H](CCNCS(=O)(=O)O)NC1=O)[C@@H](C)O` (X3-[Dab(CH2SO3H)]T[Dab(CH2SO3H)][Dab][Dab(CH2SO3H)][dL]L[Dab(CH2SO3H)][Dab(CH2SO3H)]T; lactam 4-C), the Potency entry in experiment [1], in experiment [2], in experiment [3], in experiment [4], in experiment [5] and in [6] was “inactive” throughout. Further, the Potency result (in [7]; in experiment [8]; in experiment [9]; in the experiment with Aromatase (Homo sapiens); in [10]; in experiment [11]) was “inactive” each time. Also, the Potency result in experiment [12] is “inactive”.
With `NCCO/C=C/[C@H](N)C(=O)O`, the Potency entry in [1], in [2], in [3], in [4], in experiment [5] and in [6] was “inactive” each time. For the same compound, the Potency result (in experiment [8]; in [9]; with Aromatase (Homo sapiens); in experiment [10]; in experiment [11]; in experiment [12]) was “inactive” throughout. The Potency result in experiment [13] is “inactive”. Besides, the Potency in experiment [7] is 26.6 µM (active).
As to `CCC(=O)OC(OP(=O)(CCCCc1ccccc1)CC(=O)N1C[C@H](C2CCCCC2)C[C@H]1C(=O)O)C(C)C` (stereo partly specified), the Potency result in [1], in [2], in experiment [3], in experiment [4], in experiment [5] and in [6] was “inactive” throughout. The Potency result (in experiment [7]; in experiment [8]; in experiment [9]; with Aromatase (Homo sapiens); in experiment [10]; in [11]) was “inactive” in each case. Further, the Potency entry in [12] and in [13] was “inactive” each time.
Take `CCOc1ccc(NC(=S)Nc2ccc(OCC)cc2)cc1`: the Potency result in [1], in [2], in experiment [3], in experiment [4], in [5] and in experiment [6] was “inactive” in each case. The Potency result (in experiment [7]; in experiment [8]; in experiment [9]; in the experiment with Aromatase (Homo sapiens); in [10]; in [11]) was “inactive” throughout. Also, the Potency entry in experiment [12] and in experiment [13] was “inactive” in each case.
For the compound `CN[C@H](CC(C)C)C(=O)N[C@H]1C(=O)N[C@@H](CC(N)=O)C(=O)N[C@H]2C(=O)N[C@H]3C(=O)N[C@H](C(=O)N[C@@H](C(=O)O)c4cc(O)cc(O)c4-c4cc3ccc4O)[C@H](O)c3ccc(c(Cl)c3)Oc3cc2cc(c3O[C@@H]2O[C@H](CO)[C@@H](O)[C@H](O)[C@H]2O[C@H]2C[C@](C)(N)C(O)[C@H](C)O2)Oc2ccc(cc2Cl)[C@H]1O` (stereo partly specified), the Potency result in [1], in [2], in [3], in experiment [4], in experiment [5] and in experiment [6] was “inactive” in each case. The Potency entry (in experiment [7]; in [8]; in [9]; in the experiment with Aromatase (Homo sapiens); in experiment [10]; in experiment [11]) was “inactive” each time. For the same compound, the Potency result in experiment [12] and in [13] was “inactive” throughout.
Turning to `O=C[C@H](O)[C@@H](O)[C@@H](O)[C@H](O)CO`, the Potency entry in [1], in experiment [2], in [3], in experiment [4], in experiment [5] and in experiment [6] was “inactive” in each case. Besides, the Potency entry (in [7]; in [8]; in experiment [9]; with Aromatase (Homo sapiens); in experiment [10]; in experiment [11]) was “inactive” each time. Also, the Potency result in experiment [12] and in [13] was “inactive” throughout.
On to `CC[C@@H](C)[C@H](N)C(=O)O`, for which the Potency result in [1], in experiment [2], in experiment [3], in [4], in experiment [5] and in experiment [6] was “inactive” in each case. In addition, the Potency result (in experiment [8]; in experiment [9]; with Aromatase (Homo sapiens); in experiment [10]; in [11]; in [12]) was “inactive” in each case. In addition, in experiment [13], the Potency result was “inactive”. For the same compound, the Potency in experiment [7] is 26.6 µM (active).
Regarding `Cc1ccc(C(C)(C)c2ccc(C)cc2)cc1`, the Potency entry in experiment [1], in [2], in [3], in experiment [4], in [5] and in experiment [6] was “inactive” throughout. In addition, the Potency entry (in experiment [7]; in experiment [8]; in experiment [9]; with Aromatase (Homo sapiens); in experiment [10]; in experiment [11]) was “inactive” in each case. The Potency result in [12] and in experiment [13] was “inactive” in each case.
Turning to `C[C@H](NCCc1ccc(O)cc1)[C@H](O)c1ccc(O)cc1`, the Potency entry in experiment [1], in experiment [2], in experiment [3], in experiment [4], in experiment [5] and in [6] was “inactive” in each case. The Potency result (in [7]; in [8]; in experiment [9]; in the experiment with Aromatase (Homo sapiens); in experiment [10]; in experiment [11]) was “inactive” each time. The Potency entry in [12] and in [13] was “inactive” each time.
As for `CSCCC(N)C(=O)O` (stereo unspecified), the Potency entry in [1], in experiment [2], in experiment [3], in [4], in experiment [5] and in [6] was “inactive” in each case. The Potency result (in experiment [7]; in [8]; in experiment [9]; in the experiment with Aromatase (Homo sapiens); in experiment [10]; in experiment [11]) was “inactive” each time. Besides, the Potency entry in experiment [12] and in experiment [13] was “inactive” throughout.
